Screens: PubChem BioAssay, The Scripps Research Institute Molecular Screening Center
Shown are actives, neighbours in structure and some others; about 4.1% of the full set was active somewhere.
hcDAF12 agonist = activates DAF-12 receptor from parasite H. contortus | activation, % at 6.8 µM | 1.4% of 370,000 active | HEK293 hcDAF-12 lit1-tk-luc reporter, luminescence; 0% DMSO, 100% Δ7-dafachronic acid;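 active = activation above the mean of all tested compounds plus 3 SD, cut at about 5.5% in these data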
DAX1 inh-1 = NR0B1 (DAX1) inhibition; inhibition, % at 6.75 µM; P51843; HEK293 Gal4-DAX1 luciferase reporter, luminescence; AID 504766; 0.99% of 340,000 active;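 active = inhibition above the mean over all tested compounds plus 3 SD, cut at about 4.2% in these data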;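 also: inhibition shows as a rise in luminescence from relieved DAX1 repression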
Target sequence (P51843 207-470 limits assumed): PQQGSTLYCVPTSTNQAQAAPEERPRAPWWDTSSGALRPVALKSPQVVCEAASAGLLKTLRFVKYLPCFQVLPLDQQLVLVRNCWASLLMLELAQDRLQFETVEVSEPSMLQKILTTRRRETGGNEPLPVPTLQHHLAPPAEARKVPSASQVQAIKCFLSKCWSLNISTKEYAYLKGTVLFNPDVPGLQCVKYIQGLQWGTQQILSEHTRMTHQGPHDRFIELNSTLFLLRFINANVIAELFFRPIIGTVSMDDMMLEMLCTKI
hgDAF12 agonist = agonists of H. glycines DAF-12 nuclear receptor. HEK293 GAL4-hgDAF12 UAS-luciferase reporter, agonist luminescence; normalized to butyrate control. activation, % at 6.8 µM. 1.8% of 370,000 active;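 active = activation above a cutoff set at the mean of all screened compounds plus 3 SD, cut at about 10% in these data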
DAX1 inh-2 = blocks DAX1 repression of SF-1 activated StAR promoter; 1.1% of 370,000 active; inhibition, % at 6.8 µM; HEK293T StAR-luciferase reporter, SF-1/DAX-1 repression relief;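 active = inhibition above the mean over all tested compounds plus 3 SD, cut at about 3.6% in these data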;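 also: higher inhibition means more luminescence from relief of DAX-1 repression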
ssDAF12 agonist = activators of S. stercoralis DAF-12 nuclear receptor. HEK293 ssDAF-12/GRIP1 lit1-tk-luc reporter, luminescence; % of 3 µM dafachronic acid response. activation, % at 6.8 µM. 1% of 370,000 active;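 active = activation above the mean over all tested compounds plus 3 SD, cut at about 0.9% in these data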
A number is an active result; n = inactive; x = not tested or not shown.

SMILES	hcDAF12 agonist	DAX1 inh-1	hgDAF12 agonist	DAX1 inh-2	ssDAF12 agonist
CCC(=O)Nc1nnc(/C=C/c2ccccc2)s1	n	5.3	n	n	n
Cc1ccnc(NS(=O)(=O)c2ccc(NC(=O)c3cc(=O)c4ccccc4o3)cc2)n1	n	n	n	n	n
Cc1[nH]c2ccccc2c1CCN(Cc1cccs1)C(=O)Nc1cccc2c1OCO2	n	x	10.6	n	n
Cc1oc(-c2cccc(Cl)c2)nc1CN(C)C1CCOC1 (stereo not drawn)	n	n	n	n	n
O=C(OCc1cn(Cc2ccc(C(F)(F)F)cc2)nn1)N1CCCC1	n	x	n	n	n
COCCCN1C(=O)[C@H](CC(=O)NCc2cccc3ccccc23)[C@]2(C(=O)OC)CCCCC=C12	n	x	n	n	n
N/C(Cc1ccc(Cl)cc1Cl)=N\OC(=O)c1ccccc1F	6.0	n	n	n	n
Cc1cc(Cl)n2ncc(-c3ccccc3)c2n1	n	n	n	n	n
COc1ccc(C)cc1N(CC(=O)N1CCCC1)S(C)(=O)=O	n	n	n	n	n
CN(CC(=O)Nc1cccc(F)c1)C(=O)C1CC(=O)N(Cc2ccccc2)C1 (stereo not drawn)	n	n	n	n	n
Cc1cc(=O)n(-c2ccc(Cl)cc2)c(=O)[nH]1	n	n	n	n	n
Brc1ccc2nc(-c3ccco3)c(Cc3ccsc3)n2c1	n	x	n	n	1.0
Cc1ccc(S(=O)(=O)N(C)c2ccc(C(=O)NCC(c3ccccc3)N3CCCC3)cc2)cc1 (stereo not drawn)	n	n	n	4.0	n
COC(=O)[C@]12C[C@H](CC(=O)NCc3cccc4ccccc34)C(=O)N(Cc3ccc(Cl)cc3Cl)C1=C[C@H](COCc1ccccc1)O[C@@H]2C	n	x	n	n	n
O=C(Nc1c(-c2ccc(F)cc2)nc2ncccn12)C1CC1	n	x	n	n	n
CCOc1ccccc1N(C)C(=O)CCS(=O)(=O)c1ccc2c(c1)NC(=O)C(C)S2 (stereo not drawn)	n	n	n	n	n
N#Cc1ccc(OC[C@@H](O)CN2CCC(C(O)(c3ccccc3)c3ccccc3)CC2)cc1F	n	x	n	n	n
CCN1CC=C2C(C#N)=C(N)C(C#N)(C#N)C(CCc3ccccc3)C2C1 (stereo not drawn)	n	n	n	n	1.0
COc1ccccc1OCc1nn[nH]n1	n	n	n	n	n
O=c1cc(CN2CCCCC2)c2c(ccc3ccccc32)o1	n	x	n	n	n
Cc1cc(NS(=O)(=O)c2ccc(NC(=O)c3oc4ccccc4c3C)cc2)no1	n	n	n	n	0.9
COc1ccccc1NC(=O)Nc1ccc2c(c1)OCCO2	n	8.0	12.5	n	n
O=C(COc1ccc(S(=O)(=O)N2CCOCC2)cc1)NC1CCCCC1	n	n	n	n	n
Nc1nc2c(ncn2[C@@H]2O[C@H](C(=O)NCC(F)(F)F)[C@@H](O)[C@H]2O)c(=O)[nH]1	n	x	n	n	n
C(=C\c1cc(/C=C/c2ccccc2)ncn1)/c1ccccc1	n	5.0	n	n	n
SMILES	hcDAF12 agonist	DAX1 inh-1	hgDAF12 agonist	DAX1 inh-2	ssDAF12 agonist
CCOc1ccccc1CN1CCN(Cc2ccc3cc(F)ccc3n2)CC1CCO (stereo not drawn)	n	5.4	n	n	n
CCC(=O)NCCc1nc2cc(NC(=O)c3ccccc3OC)ccc2n1C	n	n	n	n	n
COC(=O)[C@]12C[C@H](CC(=O)N3CCCC3)C(=O)N(Cc3ccccc3)C1=C[C@H](COCc1ccccc1)O[C@@H]2C	n	x	n	n	n
O=C(O)c1cc(-c2ccc3c(c2)OCCO3)n[nH]1	n	n	n	n	n
CCOC(=O)[C@@H]1CSCCS(=O)(=O)N1Cc1ccc(C(F)(F)F)cc1	n	x	n	n	n
Nn1c(Nc2ccccc2)nc2ccccc21	n	4.4	n	n	n
O=C(c1cccc(COc2ccc(Cl)cc2Cl)c1)N1CCN(c2ccccn2)CC1	n	n	11	n	n
Clc1nccnc1N/N=C/c1ccc(Br)cc1	n	5.1	12.7	n	n
Cc1cccc(NS(=O)(=O)c2cccc(C(=O)N3CCN(C/C=C/c4ccccc4)CC3)c2)c1	n	n	n	n	n
CC1CCCCC1N(C(=O)c1cc(C2CC2)on1)C1CCCCC1 (stereo not drawn)	n	x	12.0	n	n
O=C(NCCCn1ccnc1)Nc1ccc(Cl)c(Cl)c1	5.8	n	n	n	n
c1csc(-c2nc3ccccc3s2)c1	n	4.6	n	n	n
